For 20 molecules, inhibition results are on record in ChEMBL document CHEMBL5606458, “ASAP - ZIKV NS2B-NS3 protease fluorescence single point” (2024).

The assay has as its target Nonstructural protein 3 (Zika virus) (UniProt A0A024AXB9).

Out of some 2,700 compounds screened, about 160 (5.9%) showed an effect of 50% or more. The sample as a whole holds a higher share of strong results than the screen did.

Nonstructural protein 3 (Zika virus), sequence (A0A024AXB9 as listed by the source): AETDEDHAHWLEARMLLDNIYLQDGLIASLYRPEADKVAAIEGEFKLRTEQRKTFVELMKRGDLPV

In general, inhibition refers to the change of the read-out against control, counted positive when it falls. Take `C[C@@H](Cc1c[nH]c2ccccc12)N1CC[C@H](c2c[nH]c3ccccc23)C1`: the inhibition reads like this: (PRVABC59, Concentration 49.5 uM, Number of replicates 2.0, Standard deviation 2.440376707234144 %) 29.4%; (PRVABC59, Concentration 99.01 uM, Number of replicates 2.0, Standard deviation 1.7661943697547304 %) 46%; (PRVABC59, Concentration 198.0 uM, Number of replicates 2.0, Standard deviation 0.6921254310022592 %) 60.4%.

For the molecule `c1cnc2c(C3CCN(Cc4c[nH]c5ncccc45)CC3)c[nH]c2c1`, the inhibition (PRVABC59, Concentration 49.5 uM, Number of replicates 2.0, Standard deviation 1.618110911749522 %) is 7.76%; the inhibition (PRVABC59, Concentration 99.01 uM, Number of replicates 2.0, Standard deviation 1.5506891039488269 %) was 16.5%; the inhibition (PRVABC59, Concentration 198.0 uM, Number of replicates 2.0, Standard deviation 1.1046722712184134 %) came out at 29.8%.

Regarding `O=C1NCc2ccccc2C12CCN(CCn1cc(-c3ccccc3)cn1)CC2`, the inhibition (PRVABC59, Concentration 49.5 uM, Number of replicates 2.0, Standard deviation 2.8974171324862783 %) was -1.24%; the inhibition (PRVABC59, Concentration 99.01 uM, Number of replicates 2.0, Standard deviation 3.3976160570541145 %) stood at 2.72%; the inhibition (PRVABC59, Concentration 198.0 uM, Number of replicates 2.0, Standard deviation 1.9883423160607387 %) came to 8.7%.

Regarding `CCn1ccnc(N2CC[C@H](c3ccncc3)C2)c1=O`, the inhibition reads like this: (PRVABC59, Concentration 50.0 uM, Number of replicates 2.0, Standard deviation 13.086126440978003 %) 15.5%; (PRVABC59, Concentration 100.0 uM, Number of replicates 2.0, Standard deviation 1.9353273126054316 %) 11.2%; (PRVABC59, Concentration 200.0 uM, Number of replicates 2.0, Standard deviation 4.176368308171179 %) 19%.

In the case of `Cc1nc([C@H]2CCCNC2)[nH]c1C(=O)Nc1ccccn1`, the inhibition reads like this: (PRVABC59, Concentration 49.5 uM, Number of replicates 2.0, Standard deviation 0.17090445918731104 %) 8.49%; (PRVABC59, Concentration 99.01 uM, Number of replicates 2.0, Standard deviation 0.26430592158490923 %) 17.8%; (PRVABC59, Concentration 198.0 uM, Number of replicates 2.0, Standard deviation 0.13314627771815937 %) 30.2%.

Consider `c1ccc2c(CN3CCC(c4c[nH]c5cccnc45)CC3)n[nH]c2c1`, for which the inhibition is, setting by setting: (PRVABC59, Concentration 49.5 uM, Number of replicates 2.0, Standard deviation 0.6456276790258886 %) 55.4%; (PRVABC59, Concentration 99.01 uM, Number of replicates 2.0, Standard deviation 0.2001199802254866 %) 70.2%; (PRVABC59, Concentration 198.0 uM, Number of replicates 2.0, Standard deviation 0.3311541950710681 %) 79.4%.

As for `c1cc(CN2CCC(c3c[nH]c4cccnc34)CC2)c2[nH]ncc2c1`, the inhibition is 7.96% (PRVABC59, Concentration 49.5 uM, Number of replicates 2.0, Standard deviation 1.1670691631522456 %); 15.7% (PRVABC59, Concentration 99.01 uM, Number of replicates 2.0, Standard deviation 0.8238130905871536 %); 25.9% (PRVABC59, Concentration 198.0 uM, Number of replicates 2.0, Standard deviation 0.8191324301789277 %).

As to `CCn1ccnc(N2CCC(c3c[nH]c4ccccc34)CC2)c1=O`, the inhibition stood at 13.2% (PRVABC59, Concentration 49.5 uM, Number of replicates 2.0, Standard deviation 0.010362729937070537 %); 22.1% (PRVABC59, Concentration 99.01 uM, Number of replicates 2.0, Standard deviation 0.987094027815814 %); 8.34% (PRVABC59, Concentration 198.0 uM, Number of replicates 2.0, Standard deviation 0.3108960594532158 %).

In the case of `c1ccc2c(CN3CCC[C@H](c4c[nH]c5ccccc45)C3)c[nH]c2c1`, the inhibition turned out to be 17.6% (PRVABC59, Concentration 50.0 uM, Number of replicates 2.0, Standard deviation 1.0176784784936235 %); 30% (PRVABC59, Concentration 100.0 uM, Number of replicates 2.0, Standard deviation 1.399627381040445 %); 45.3% (PRVABC59, Concentration 200.0 uM, Number of replicates 2.0, Standard deviation 0.26403213565698247 %).

With `c1cc(CN2CCC(c3c[nH]c4cccnc34)CC2)c2cn[nH]c2c1`, the inhibition (PRVABC59, Concentration 49.5 uM, Number of replicates 2.0, Standard deviation 0.9568639478402843 %) was 4.4%; the inhibition (PRVABC59, Concentration 99.01 uM, Number of replicates 2.0, Standard deviation 0.8012763277514082 %) was 10%; the inhibition (PRVABC59, Concentration 198.0 uM, Number of replicates 2.0, Standard deviation 3.635563550314553 %) came to 17.8%.

`c1cnc2c(CN3CCC(c4c[nH]c5cccnc45)CC3)c[nH]c2c1`: the inhibition by setting is: (PRVABC59, Concentration 49.5 uM, Number of replicates 2.0, Standard deviation 0.7260748860651783 %) 51.4%; (PRVABC59, Concentration 99.01 uM, Number of replicates 2.0, Standard deviation 0.6197542344872328 %) 66.3%; (PRVABC59, Concentration 198.0 uM, Number of replicates 2.0, Standard deviation 0.45379950118904117 %) 74.9%.

In the case of `c1ccc2c(CN3CC[C@H](c4c[nH]c5ccccc45)C3)c[nH]c2c1`, the inhibition (PRVABC59, Concentration 50.0 uM, Number of replicates 2.0, Standard deviation 0.9766631885715499 %) worked out at 20.3%; the inhibition (PRVABC59, Concentration 100.0 uM, Number of replicates 2.0, Standard deviation 0.28966551174652017 %) is 37.5%; the inhibition (PRVABC59, Concentration 200.0 uM, Number of replicates 2.0, Standard deviation 1.348359280162217 %) amounted to 55.9%.

Consider `c1ccc2c([C@H]3CCN(CC4CCOCC4)C3)c[nH]c2c1`, for which the inhibition was found to be 6.89% (PRVABC59, Concentration 49.5 uM, Number of replicates 2.0, Standard deviation 2.5997737280788282 %); 11.8% (PRVABC59, Concentration 99.01 uM, Number of replicates 2.0, Standard deviation 3.698865419379611 %); 22.2% (PRVABC59, Concentration 198.0 uM, Number of replicates 2.0, Standard deviation 1.139250220086327 %).

Regarding `CCn1ccc2cc(CN3CCC(c4c[nH]c5cccnc45)CC3)ccc21`, the inhibition is 3.93% (PRVABC59, Concentration 49.5 uM, Number of replicates 2.0, Standard deviation 2.8809639300582925 %); 15.6% (PRVABC59, Concentration 99.01 uM, Number of replicates 2.0, Standard deviation 1.8463057507050853 %); 34.4% (PRVABC59, Concentration 198.0 uM, Number of replicates 2.0, Standard deviation 0.9205600012321524 %).

With `CCOc1cc(COc2cccnc2F)nc(N2CCNCC2)n1`, the inhibition (PRVABC59, Concentration 49.5 uM, Number of replicates 2.0, Standard deviation 1.6064643888068098 %) came to 4.13%; the inhibition (PRVABC59, Concentration 99.01 uM, Number of replicates 2.0, Standard deviation 0.9927585642556782 %) was 12.5%; the inhibition (PRVABC59, Concentration 198.0 uM, Number of replicates 2.0, Standard deviation 0.42007662758371656 %) turned out to be 31.7%.

Regarding `O=C(Cn1ccc2cccnc21)N1CC[C@H](c2c[nH]c3ccccc23)C1`, the inhibition is, setting by setting: (PRVABC59, Concentration 49.5 uM, Number of replicates 2.0, Standard deviation 2.6403237167933415 %) 8.06%; (PRVABC59, Concentration 99.01 uM, Number of replicates 2.0, Standard deviation 2.1942883394495833 %) 14.3%; (PRVABC59, Concentration 198.0 uM, Number of replicates 2.0, Standard deviation 1.481657960884592 %) 24.1%.

For `O=C(N[C@@H](C(=O)NC1CCNCC1)c1ccc(OCc2ccccc2)cc1)OCc1ccccc1`, the inhibition is, setting by setting: (PRVABC59, Concentration 49.5 uM, Number of replicates 2.0, Standard deviation 1.3674946237357393 %) 8.84%; (PRVABC59, Concentration 99.01 uM, Number of replicates 2.0, Standard deviation 2.2060968748779715 %) 27.2%; (PRVABC59, Concentration 198.0 uM, Number of replicates 2.0, Standard deviation 0.9505739521685185 %) 59.8%.

In the case of `N[C@H]1CC[C@@H](NC(=O)[C@@H](NC(=O)OCc2ccccc2)c2ccc(OCc3ccccc3)cc2)C1`, the inhibition (PRVABC59, Concentration 49.5 uM, Number of replicates 2.0, Standard deviation 1.7270227515739174 %) amounted to 10.7%; the inhibition (PRVABC59, Concentration 99.01 uM, Number of replicates 2.0, Standard deviation 1.537724733346876 %) came out at 44.6%; the inhibition (PRVABC59, Concentration 198.0 uM, Number of replicates 2.0, Standard deviation 0.3345151533587208 %) is 79.2%.

With `N[C@@H]1CC[C@H](NC(=O)[C@@H](NC(=O)OCc2ccccc2)c2ccc(OCc3ccccc3)cc2)C1`, the inhibition was determined as 7.24% (PRVABC59, Concentration 49.5 uM, Number of replicates 2.0, Standard deviation 0.3008027321718269 %); 43% (PRVABC59, Concentration 99.01 uM, Number of replicates 2.0, Standard deviation 0.0103741938798655 %); 79.8% (PRVABC59, Concentration 198.0 uM, Number of replicates 2.0, Standard deviation 1.7866649254890776 %).

As to `N[C@H]1CC[C@H](NC(=O)[C@@H](NC(=O)OCc2ccccc2)c2ccc(OCc3ccccc3)cc2)C1`, the inhibition is, setting by setting: (PRVABC59, Concentration 49.5 uM, Number of replicates 2.0, Standard deviation 1.2628524282528915 %) 15.2%; (PRVABC59, Concentration 49.5 uM, Number of replicates 2.0, Standard deviation 5.748962140815482 %) 7.84%; (PRVABC59, Concentration 99.01 uM, Number of replicates 2.0, Standard deviation 1.1046736199175657 %) 52.6%; (PRVABC59, Concentration 99.01 uM, Number of replicates 2.0, Standard deviation 4.807656617809298 %) 46.8%; (PRVABC59, Concentration 198.0 uM, Number of replicates 2.0, Standard deviation 0.1296531469135765 %) 80.8%; (PRVABC59, Concentration 198.0 uM, Number of replicates 2.0, Standard deviation 1.4858618561424626 %) 83.4%.
